This is a sample that favours compounds with a hit; in the whole collection about 0.77% have one here.
UGM FP inh = blocks M. tuberculosis UGM enzyme | P9WIQ1 | purified UGM, fluorescence polarization probe displacement | inhibition, % at 10 µM | 320,000 tested, 0.06% active | AID 504406; in the data active = inhibition above about 10%, passing the limit was not always enough
Target sequence (P9WIQ1 whole entry, looked up): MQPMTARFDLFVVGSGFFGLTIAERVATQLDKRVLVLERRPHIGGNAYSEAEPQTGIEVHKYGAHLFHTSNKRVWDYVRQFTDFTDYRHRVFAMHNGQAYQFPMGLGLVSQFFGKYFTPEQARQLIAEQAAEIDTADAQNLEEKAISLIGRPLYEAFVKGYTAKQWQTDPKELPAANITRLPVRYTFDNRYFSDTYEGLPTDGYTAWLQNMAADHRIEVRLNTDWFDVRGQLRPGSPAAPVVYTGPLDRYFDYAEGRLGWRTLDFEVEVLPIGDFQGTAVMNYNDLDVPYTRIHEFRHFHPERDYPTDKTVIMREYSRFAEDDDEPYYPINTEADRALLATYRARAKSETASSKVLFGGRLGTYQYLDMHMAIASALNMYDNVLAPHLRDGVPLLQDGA
Mtb betalactam = beta-lactam sensitization of Mtb H37Rv | M. tuberculosis H37Rv growth with meropenem, percent inhibition | inhibition, % at 25 µM | 330,000 tested, 0.27% active; call rule not given here;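 also: growth measured after seven days incubation then overnight dye step; 0% = bacteria only wells and 100% = bacteria with antibiotic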
Rv3671c protease = inhibits the M. tuberculosis serine protease Rv3671c | 320,000 tested, 0.048% active | inhibition, % at 5.96 µM | P9WHR9 | AID 2606; in the data active = inhibition above about 38%;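 also: extracellular domain of Rv3671c used as enzyme; 0% = enzyme with DMSO and 100% = no enzyme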
RecA intein inh = blocks M. tuberculosis RecA intein splicing; P9WHJ3; cell-free RecA intein splicing, fluorescence; inhibition, % (no concentration beside the values); 290,000 tested, 0.75% active; in the data active = inhibition above about 30%;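 also: 0% = vehicle wells and 100% = reference inhibitor control wells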
Mtb hypoxia inh = inhibitors of hypoxia-regulated fluorescent reporter in Mycobacterium tuberculosis; M. tuberculosis hypoxia-regulated fluorescent reporter, fluorescence; 300,000 tested, 0.1% active; fluorescence inhibition, % (no concentration beside the values); in the data active = fluorescence inhibition mostly above about 23%, no sharp cut-off; inactive = mostly below about 17%
* hit, by the source's call; u = inconclusive; x = no result given; ! = a repeat was not active.

SMILES	UGM FP inh	Mtb betalactam	Rv3671c protease	RecA intein inh	Mtb hypoxia inh
O=C(O)CN1C(=O)/C(=C\c2ccccc2OCc2ccc(Cl)cc2Cl)SC1=S	-2	2	-23	8	-1
O=C(O)c1ccc(NN=C/C=C/c2ccc([N+](=O)[O-])o2)cc1	x	x	x	x	68*
Cc1ccc(C(=O)OCC(=O)Nc2ccccc2)cc1S(=O)(=O)N1CCCCC1	0	2	-14	x	35*
N=c1n(CCN2CCCC2)c2ccccc2n1CC(O)c1ccco1 (configuration not stated)	41*	-2	-2	-1	-2
CCOC(=O)C1Nc2ccccc2C2c3ccccc3CC12 (configuration not stated)	3	47	4	19	19
COC(=O)c1cccc(S(=O)(=O)N2CCOCC2)c1	0	u	0	-1	3
COc1ccc(C(=O)COC(=O)CNC(=O)c2ccc(C)s2)c(OC)c1	-1	0	0	x	35*
CC(C)(C)OC(=O)N[C@@H](Cc1ccccc1)c1nnc(S(=O)(=O)Cc2cccc(F)c2)o1	-3	75	0	12	x
CC(=O)NCc1ccc(C(=O)CCl)cc1	2	3	2	23	1
O=C(O)CC1S/C(=N/N=Cc2ccc(-c3ccc(Cl)c([N+](=O)[O-])c3)o2)NC1=O (configuration not stated)	x	x	x	x	14
O=C(COC(=O)Cc1cccs1)NCC(=O)Nc1ccc(F)cc1	3	4	1	x	33*
CCN1C(=O)C(=CN2CCN(C)CC2)SC1=S	x	x	x	x	10
COC(=O)Cn1cc(C=C2C(=O)NC(=O)NC2=O)c2ccccc21	0	-5	-16	-4	x
Cc1cc(C)cc(NC(=O)CSc2ccc(-c3ccccn3)nn2)c1	-1	-17	10	-1	13
CCC(=Nc1ccccc1O)C1=C(O)CC(c2ccccc2)CC1=O (configuration not stated)	-2	98	-13	3	70*
CC(C)(C)c1ccc(OCc2cnc(Cl)s2)cc1	-1	12	-6	9	39*
C/C(=C\c1ccc(N)cc1)c1nc2ccccc2[nH]1	-2	-5	0	-1	8
Cc1ccccc1NC(=O)CSc1ccc(-c2ccccn2)nn1	3	94	3	-2	39*
NC(Cc1ccc(Cl)cc1Cl)=NOC(=O)Cc1ccc(Cl)cc1	x	x	x	x	3
C=CCOc1ccc(CNc2ccc3[nH]c(=O)[nH]c3c2)cc1OC	x	x	x	x	4
CCN(c1ccccc1)S(=O)(=O)c1ccc(Cl)c(NC(=O)COC(=O)c2cc(O)c3ccccc3c2O)c1	-1	-3	-133	80*	x
CC(C)CCN1C(=O)c2cccc3c(N)ccc(c23)C1=O	18*	-6	6	-405	x
CN1CCS/C1=C/C=C1\SC(=S)N(CC(=O)O)C1=O	-13	-2	-4	-5	58*
COc1ccc(N2C(=O)N3C(c4ccc(Cl)cc4)C4C(=O)N(C5CCCCC5)C(=O)C4[C@]3(Cc3ccc(Cl)cc3)C2=O)cc1 (some centres not stated)	x	x	x	x	-2
CC/C(=C(\c1ccccc1)c1ccc(OCCN(C)C)cc1)c1ccccc1	-4	99	13	29	x
SMILES	UGM FP inh	Mtb betalactam	Rv3671c protease	RecA intein inh	Mtb hypoxia inh
COc1ccc(-c2cc(N)n(S(=O)(=O)c3c(F)c(F)c(F)c(F)c3F)n2)cc1OC	-1	24	-26	97*	5
COc1ccc(CN=Cc2c(O)[nH]c3ccccc23)cc1	0	-3	0	0	4
O=C1CCCCC=CCC(CC(=O)N(CCO)Cc2ccccc2)C(=O)NCC(c2ccccc2)O1 (configuration not stated)	x	x	x	x	-7
COc1ccc(N=Nc2nc3ccc(Br)cc3n2C)cc1	66*	99	8	1	x
Cc1ccc(Cn2ccc(=O)c(OCc3c(Cl)cccc3Cl)c2C)cc1	0	100	1	10	68*
CCOP(=O)(Oc1ccccc1)c1c([N+](=O)[O-])cc(C(F)(F)F)cc1[N+](=O)[O-] (configuration not stated)	1	99	-1	10	42*
CCOC(=O)C1=C(Cc2ccc(OC)cc2)C(=O)c2ccccc2C1=O	x	x	x	x	8
C=CCC(CC(=O)NC(CO)Cc1ccccc1)C(=O)NC(COC(=O)C(CC=C)Cc1ccc(F)cc1)Cc1ccccc1 (configuration not stated)	x	x	x	x	38*!
CCOC(=O)C1Nc2c(F)cc(C)cc2C2c3ccccc3CC12 (configuration not stated)	0	87	-9	45*	7
CC(C)CC(NC(=O)c1nc[nH]c1C(=O)NC1CCN(C(=O)OC(C)(C)C)CC1)C(=O)OC(C)(C)C (configuration not stated)	x	x	x	x	-8
CCC(=O)Nc1cccc(C2=NOC3(C2)CC(C(N)=O)N(C(=O)c2ccc(Cl)cc2)C3)c1 (configuration not stated)	x	x	x	x	8
O=[N+]([O-])c1cc(-c2ccc(C=Nn3cnnc3)o2)cc([N+](=O)[O-])c1	x	x	x	x	43*
Cc1ccc(Cl)cc1NC1=C/C(=N\S(=O)(=O)c2cccs2)c2ccccc2C1=O	-4	100	-132	-1	-7
O=C(CN1C(=O)/C(=C2/SC(=S)N(CCS(=O)(=O)O)C2=O)c2ccccc21)Nc1cccc(C(F)(F)F)c1	0	5	-6	x	16
CCOC(=O)c1c(C)oc2c1C(=O)c1ccccc1C2=O	-2	2	-52	59*	-9
COC1=CC2C3=C(C(NC(C)=O)CCc4cc(OC)c(OC)c(OC)c43)C2C1=O (configuration not stated)	x	x	x	x	0
c1ccc2[nH]c3cc4ncnc4cc3nc2c1	9	79	-11	60*	x
O=S(=O)(CCSc1ccccn1)c1nc2ccccc2s1	4	93	-7	40*	-9
O=C(NCc1ccccn1)C1(C(F)(F)F)CC(=CCCO)CCCO1 (configuration not stated)	x	x	x	x	6
CC=CC=CC(=O)Nc1cccc(C2=NOC3(C2)CC(C(N)=O)N(C(=O)c2cc([N+](=O)[O-])cc([N+](=O)[O-])c2)C3)c1 (configuration not stated)	x	x	x	x	57*
O=C(CN(c1cccc(Br)c1)S(=O)(=O)c1ccccc1)N/N=C/c1cc([N+](=O)[O-])ccc1O	-2	2	0	33*	x

Screening results from PubChem.
